TGFb inhibitor: blocks TGF-b signaling. HepG2 CAGA-GFP TGF-b/SMAD3 reporter, GFP fluorescence, 18 h; TGF-beta stimulated, 500 pg/mL final. Potency, µM (doses to about 46.1 µM), inactives show at the top dose activity, negative = inhibition, most hits filed as inhibitors. hit rate 1.2% among 410,000; further: on the % scale 0 is the no-effect control and ±100 the full control effect; nearly all actives have a fitted effect of over 65% in size
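Per well, imaged GFP fluorescence of HEPG2 CAGA-GFP cells gives the signal; cells get compound, then TGF-beta (500 pg/mL final), 18 h at 37 degrees C; %Activity versus -TGF-beta and +DMSO controls.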
HttQ103 aggreg: reduces HttQ103-GFP aggregates in PC12 cells | PC12 HttQ103-GFP aggregates, Acumen cytometry, 40 h | hit rate 1.1% among 220,000 | Potency, µM (highest dose often 46.1 µM), for the others: at the highest dose activity change, negative = inhibition, actives largely listed as inhibitors | AID 1688; further: on the % scale 0 is the no-effect control and ±100 the full control effect; nearly all actives have a fitted effect of over 60% in size
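PC12/HTTQ103-GFP, ecdysone-inducible; teb 100 nM; cpd qHTS titration; GFP aggregates read on laser cytometer, Ex 488/Em 500-530 nm.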
ATXN2 expr inh: reduces ATXN2 reporter expression in HEK-293 cells. HEK-293 ATXN2-luciferase reporter, luminescence, 24 h. Potency, µM (top dose mostly 57 µM), inactives show at the top dose activity change, negative = inhibition, hits mostly inhibitors. hit rate 0.72% among 360,000. AID 1745845; further: on the % scale 0 is the no-effect control and ±100 the full control effect; nearly all actives have a fitted effect of over 55% in size
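ATXN2-luciferase reporter cells (luciferase flanked by upstream and downstream ATXN2 gene portions) were treated 24 h at 37 °C with compounds at up to 57 uM. SteadyGlo luminescence gave expression; GF-AFC fluorescence gave viability.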
HTT cytoprotect: Huntington cell model cytoprotection by ATP luminescence; PC12 HTT-Q103 induced, cytoprotection, ATP luminescence, 40 h; Potency, µM (series often up to 56.4 µM), for inactives: cytoprotection (ATP increase), hits mostly activators; hit rate 0.14% among 230,000; further: % of control where 0% means no effect; nearly all actives have a fitted effect of over 45% in size
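ATP quantification (ATPlite) reports survival of PC12 cells in which tebufenozide, 100 nM final, switches on Htt exon 1 with 103 glutamines linked to GFP; compounds are titrated.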
HepG2 viability: kills HepG2 cells in TGF-b inhibitor counter-screen; hit rate 0.76% among 410,000; AID 588856; Potency, µM (doses to about 46.1 µM), for inactives: top-dose activity change, negative = cytotoxicity, hits mostly cytotoxic; HepG2 CAGA-GFP viability, ATP luminescence, 18 h
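HepG2 CAGA-GFP cells (1000/well, DMEM with 1% FBS) received compound, then TGF-beta at 500 pg/mL final, and were incubated 18 hours at 37 degrees C. Viability was read by CellTiter-Glo luminescence. Media-only wells were set as complete cell-killing and DMSO as no toxicity.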
ATXN viability: cell viability loss in ATXN counter-screen; S2 cells (HEK-293 line with an ATXN2-luciferase reporter) viability, CellTiter-Fluor protease fluorescence, 24 h; Potency, µM (titrated, usually from 56.7 µM), hits mostly cytotoxic; hit rate 0.49% among 400,000; AID 651635; further: nearly all actives have a fitted effect of over 40% in size
* hit, by the source's call; i = inactive; ? = inconclusive; . = no result shown; [ ] = remark or other dose. An excerpt weighted towards active compounds, which were near 2.8% of everything screened. The call rests on the fitted dose curve; in most records, active means well fitted curve in the direction sought with a large enough effect; inconclusive means small, poorly fitted or top-dose-only effect, or another doubt; inactive means no such curve, though single readings can be large; an effect the other way counts as inactive or inconclusive. Potency means the concentration at half of the fitted maximal effect.

SMILES | TGFb inhibitor | HttQ103 aggreg | ATXN2 expr inh | HTT cytoprotect | HepG2 viability | ATXN viability
CN(C)CCCN(C(=O)c1ccc(Cl)s1)c1nc2cc3c(cc2s1)OCO3 | ? | . | ? | . | -95% | 28µM*
CCN(CC)CCNC(=O)c1ccc(NC(=O)c2cccc(S(=O)(=O)N3c4ccccc4CC3C)c2)cc1 (stereo not drawn) | ? | . | ? | . | 10µM* | ?
CCOc1ccccc1N=Nc1c(C)[nH]n(-c2nc(-c3ccccc3)cs2)c1=O | . | . | 8% | . | . | .
Cc1ccc2nc(SCC(=O)NCC3Cc4cc(-c5ncccc5C)ccc4O3)[nH]c2c1 (stereo not drawn) | . | . | . | . | . | i
COc1ccc(F)c(CN2CCC3(CCC(CNC(=O)c4cc(C)nn4C)O3)CC2)c1 (stereo not drawn) | . | . | . | . | . | i
COc1ccccc1Cn1c(CNS(=O)(=O)c2ccc(CC(C)C)cc2)nc2cccnc21 | 13µM* | . | . | . | -25% | .
COCc1cc(=O)[nH]c(SCCS(=O)(=O)c2ccc(Cl)cc2Cl)n1 | ? | 31%[9.22 µM] | 20µM* | 10%[10 µM] | -39% | .
COc1ccc(C/C(O)=C(\C#N)c2nc3ccccc3s2)cc1 | ? | 13µM* | 5% | 6%[10 µM] | -77% | i
CCCC[C@@H](CNC)NC[C@H](NCCCCC1CCCCC1)C(C)C | ? | . | 25µM* | . | -99% | ?
CCc1ccc(NC(=O)CSc2ccc(-c3ccccn3)nn2)cc1 | ? | . | ? | . | -6% | ?
O=C(CCCCCn1c(=O)[nH]c2ccccc2c1=O)N1CCN(Cc2ccc3c(c2)OCO3)CC1 | -3% | 13µM* | -7% | 2%[10 µM] | -32% | i
Cc1ccc(-n2c(CNc3ccc(F)cc3)nnc2SCC(N)=O)cc1 | 1% | 22µM* | 1% | -35% | -30% | i
C/C=C/C/C=C/CCC(=O)[C@H]1O[C@H]1C(N)=O | . | . | . | -201% | . | .
CN(C)S(=O)(=O)c1cccc(-c2nn(-c3ccccc3)cc2/C=C2\SC(=S)NC2=O)c1 | 13µM* | ? | -4% | 7%[10 µM] | -8% | i
Cc1nc([N+](=O)[O-])cn1CC(O)c1ccc2c(c1)OCCCO2 (stereo not drawn) | -10% | . | . | . | 1% | .
COc1ccc(CC(=O)Nc2cccc(-c3nnc(-c4cccc(C)c4)o3)c2)cc1OC | 0% | 11µM* | -37% | -28%[10 µM] | 1% | ?
O=C(CN(C(=O)c1ccc(Cl)cc1)C1CCCCC1)Nc1ccc(Cl)c([N+](=O)[O-])c1 | ? | 13µM* | ? | 28%[1.9 µM] | -27% | ?
CCc1nc2ccc(C(=O)NCCc3ccccn3)cn2c1N(C)Cc1ccc(N(C)C)cc1 | ? | . | -1% | . | 13µM* | i
Clc1ccc2c(NCCNC3CCCCC3)ccnc2c1 | ? | . | 2.2µM* | -3%[10 µM] | 13µM* | .
CCCNC(=O)c1c(N)n(-c2cc(OC)cc(OC)c2)c2nc3ccccc3nc12 | 0% | 18µM* | -11% | -21%[0.074 µM] | -39% | i
COc1cccc(Nc2sc(C(=O)c3ccc(F)cc3)c(N)c2C(=O)NCc2ccc(C)cc2)c1 | 14µM* | . | . | . | -46% | .
CCn1ccc(NS(=O)(=O)c2ccc(N)cc2)nc1=O | . | . | 1% | . | . | i
CCOc1ccc(S(=O)(=O)NCCc2csc(-c3ccc(Cl)cc3)n2)cc1 | 11µM* | . | ? | . | -67% | ?
Cc1nc2ccccc2n1/N=C/c1ccc([N+](=O)[O-])s1 | 6.3µM* | 5µM* | 21µM* | 2%[10 µM] | -62% | .
COc1ccc(N2CCN(C(=O)c3cnc(N4CCCC4)nc3C)CC2)cc1 | -17% | . | 0% | . | 2% | i
SMILES | TGFb inhibitor | HttQ103 aggreg | ATXN2 expr inh | HTT cytoprotect | HepG2 viability | ATXN viability
O=C(Nc1ccc(-c2nc3ccccc3o2)c(O)c1)c1cc(-n2cnnc2)ccc1Cl | 0% | 14% | -39% | -31% | 18µM* | i
O=C1C(NS(=O)(=O)c2cccs2)=C(N2CCOCC2)C(=O)c2ccccc21 | ? | 0%[9.22 µM] | -21% | 6%[10 µM] | -158% | i
Fc1ccccc1C1CC(c2ccco2)=Nc2ccccc2S1 (stereo not drawn) | 18µM* | 40%[9.22 µM] | . | -1%[10 µM] | -132% | ?
CCOc1ccccc1N1CCN(C2=C(NS(=O)(=O)c3cccs3)C(=O)c3ccccc3C2=O)CC1 | 18µM* | -13% | -20% | -32% | -32% | i
S=C(Nc1ccccc1)Nc1nc2ccccc2n1CCOc1ccccc1 | 5% | ? | ? | -117% | -45% | i
C=C[C@@H]1c2cc(C)ccc2N(S(=O)(=O)c2ccc(C)cc2)[C@H](c2ccc(C(C)(F)F)cc2)C1(C#N)C#N | -12% | . | . | . | -6% | .
Cc1cnc(C)c(-c2cccc3c2OC(CNC(=O)C2(c4ccc(Cl)cc4)CC2)C3)n1 (stereo not drawn) | . | . | . | . | . | i
S=C(S)NCCN1CCNCC1 | . | . | . | -17%[10 µM] | . | .
CC(=O)O[C@H]1C[C@@H]2CC[C@@H]3[C@H](CC[C@@]4(C)[C@H]3C[C@H](N3CC[N+](C)(C)CC3)[C@@H]4OC(C)=O)[C@@]2(C)C[C@@H]1N1CC[N+](C)(C)CC1 | . | . | . | . | . | i
CCC(=O)NC(c1cccs1)c1cc([N+](=O)[O-])c2cccnc2c1O (stereo not drawn) | ? | ? | ? | -89%[10 µM] | -47% | ?
COC(=O)/C(Cc1cc(Br)c(OC)c(Br)c1O)=N/O | . | . | . | 57% | . | .
Cc1ccc(CN2CCOc3ccc(CN4CCC(O)(c5cccnc5)CC4)cc3C2)cc1 | . | . | . | . | . | i
COc1cc(-c2cc3nc(NCc4cccs4)ccn3n2)cc(OC)c1OC | 33% | . | ? | . | -2% | ?
NC(Cc1ccc(C(F)(F)F)cc1)c1csc(NC(=O)NCCc2ccccc2)n1 (stereo not drawn) | 14µM* | . | ? | . | 11µM* | ?
CCN1CCCC1CNC(=O)c1cc2c(-c3ccc(Cl)cc3)nn(C)c2s1 (stereo not drawn) | ? | 0% | 25µM* | -49% | -48% | 14µM*
Cc1cc(-c2ccc(N=Nc3ccc4c(S(=O)(=O)O)cc(S(=O)(=O)O)c(N)c4c3O)c(C)c2)ccc1N=Nc1ccc2c(S(=O)(=O)O)cc(S(=O)(=O)O)c(N)c2c1O | . | -8% | . | 26% | . | 13µM*
CCN(CC)CCCNC(=O)c1nn(-c2ccc(C)cc2)c(=O)c2c1c1ccccc1n2C | 5% | . | -10% | . | -29% | i
O=S(=O)(c1ccc(-c2csc(=Nc3ccc(F)cc3)n2CCCCCCO)cc1)N1CCCC1 | ? | . | 32µM* | . | -12% | ?
O=C(COC(=O)CCSc1ccc(Cl)cc1)NCCc1ccccc1 | 12% | ? | -3% | 10%[10 µM] | 8% | i

Assay outcomes: PubChem, National Center for Advancing Translational Sciences (NCATS)
